Laboratory results as given in PubChem BioAssay (NCI).
Compounds without any hit were thinned out: in the full panel of roughly 79,000, 15% have a hit. No stated cut-off is given here; in the data, active means growth inhibition above about 70%; inactive means the rest.

Experiments:
[1] = NCI Yeast Anticancer Drug Screen. Data for the rad50 strain (AID 155);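 further: 0% = growth of vehicle-only cultures of the same strain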; settings: S. cerevisiae rad50 strain growth inhibition; at 50.0 µM; active compounds read high
How it was run: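 Relative growth inhibition (compound vs vehicle) was measured in yeast with a defined repair-gene alteration.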

[2] = NCI Yeast Anticancer Drug Screen. Data for the mec2-1 strain (AID 157); settings: S. cerevisiae mec2-1 strain, at 50.0 µM, active compounds read high
How it was run: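 Mutant yeast (mec2-1) grown with compound; growth inhibition relative to vehicle control reported.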

[3] = NCI Yeast Anticancer Drug Screen. Data for the sgs1 mgt1 strain (AID 161);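 further: 0% = growth of cultures given vehicle only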; settings: S. cerevisiae sgs1 mgt1 strain, at 50.0 µM, active compounds read high
How it was run: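 Yeast cells carrying a defined DNA-repair defect were exposed to test compounds. Growth inhibition was measured relative to vehicle-treated controls.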

[4] = NCI Yeast Anticancer Drug Screen. Data for the cln2 rad14 strain (AID 165);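 further: 0% = growth equal to vehicle treated cultures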; settings: S. cerevisiae cln2 rad14 strain, at 50.0 µM, active compounds read high
How it was run: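 Readout is yeast growth inhibition versus vehicle-treated controls, using a strain with cln2 and rad14 alterations exposed to compound.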

[5] = NCI Yeast Anticancer Drug Screen. Data for the bub3 strain (AID 167); settings: S. cerevisiae bub3 mutant strain, at 50.0 µM, active compounds read high
How it was run: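 Screening used yeast with an engineered genetic alteration affecting cell cycle control. Compound-exposed cultures were compared with vehicle cultures, and reduced growth was taken as inhibition.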

[6] = NCI Yeast Anticancer Drug Screen. Data for the mlh1 rad18 strain (AID 175); settings: S. cerevisiae mlh1 rad18 strain growth inhibition; at 50.0 µM; active compounds read high
How it was run: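 Genetically defined yeast (DNA repair-deficient) exposed to compounds; growth inhibition determined relative to vehicle.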

Measured: growth inhibition

N#Cc1c(N)[n+]([O-])c2c([n+]1[O-])CCCC2
inactive: [1] 11.4% | [2] 3.35% | [3] 7% | [4] -43.2% | [5] -14.8% | [6] -3.35%

O=C1OC(Cl)C=C1c1ccccc1 (stereo unspecified)
inactive: [1] 5.2% | [2] -7.35% | [3] -4.35% | [4] -36.5% | [5] -23.5% | [6] 0.65%

CC1=NS(=O)(=O)c2ccccc2N1
inactive: [1] 0.3% | [2] -4.4% | [3] 4.75% | [4] 15.9% | [5] 4.45% | [6] 10.2%

CSC1(C)CC2C(CC1N1CCOCC1)C2(C)C (stereo unspecified)
inactive: [1] -28.4% | [2] -33.9% | [3] -41.6% | [4] -14.2% | [5] -33.4% | [6] -26.2%

NC(CSSCC(N)=NC1CCCCC1)=NC1CCCCC1
inactive: [1] 6.5% | [2] 3.4% | [3] 13% | [4] 7.35% | [5] -1.45% | [6] 20%

O=C(O)/C(=C\c1cc2c(cc1[N+](=O)[O-])OCO2)c1ccccc1
inactive: [1] 3.8% | [2] -5.35% | [3] 6.8% | [4] -41% | [5] -22.9% | [6] 17.9%

CC(=O)OCC(OC(C)=O)C(OC(C)=O)C(OC(C)=O)C(O)CO (stereo unspecified)
inactive: [1] -0.55% | [2] 18.8% | [3] 15.4% | [4] -6% | [5] 24.6% | [6] -4.45%

COc1ccc(-c2nnc3cc(C)n4nnnc4n23)cc1OC
inactive: [1] 5.3% | [2] 5.55% | [3] 13.7% | [4] 9.1% | [5] 11.6% | [6] 16.2%

CC(=O)NNc1nc(C)c(C(/C=C/c2ccc(Cl)cc2)=N\NS(=O)(=O)c2ccc(C)cc2)s1
inactive: [1] 26.1% | [2] 2.9% | [3] 19.6% | [4] 23.2% | [5] 23.6% | [6] 9.45%

O=C(COc1ccc(Cl)cc1Cl)Nc1ccc2ccccc2c1S(=O)(=O)O
inactive: [1] 6.45% | [2] 2.2% | [3] 12.5% | [4] -5.95% | [5] 8.4% | [6] 3.6%

O=CNCC(=O)Nc1ccccc1
inactive: [1] -8.4% | [2] -2.45% | [3] -3.45% | [4] -6.9% | [5] 10.8% | [6] -10.4%

CC(C)(C)/C(=N\[N+](C)(C)C)c1ccccc1
inactive: [1] 7.85% | [2] 6.4% | [3] 0.4% | [4] -1.3% | [5] 6.8% | [6] 10.6%

CCOC(=O)Cn1c(=O)c(-c2ccccc2NC(C)=O)nc2ccccc21
inactive: [1] -12.3% | [2] -3.65% | [3] -7.9% | [4] -6.1% | [5] 0.4% | [6] -14.1%

C=C1N(c2cc(OC)c(OC)c(OC)c2)C(=O)OC12CCCCC2
inactive: [1] -4.05% | [2] 5.4% | [3] 0.2% | [4] 38.7% | [5] -0.3% | [6] 1.4%

CC1CC=[N+]([O-])C1(C)C (stereo unspecified)
inactive: [1] -6.6% | [2] -18.1% | [3] 14.2% | [4] -12.2% | [5] 16.7% | [6] -11.1%

c1ccc2c(c1)C1c3ccccc3C2C2OC12 (stereo unspecified)
inactive: [1] 14.2% | [2] 1.5% | [3] -4% | [4] -2.9% | [5] -10.1% | [6] 34.4%

CCc1nnc2n1N=C(c1ccc(-c3ccccc3)cc1)CS2
inactive: [1] 20.4% | [2] 28.3% | [3] 3.3% | [4] 5.05% | [5] 3.05% | [6] 26.1%

CCOC(=O)C(NC(=O)CC)(Nc1ccc(S(=O)(=O)Nc2onc(C)c2C)cc1)C(F)(F)F (stereo unspecified)
inactive: [1] -6.35% | [2] -15.4% | [3] -8.85% | [4] 15.6% | [5] -6.4% | [6] -17.4%

Cc1ccccc1C(=O)OC1CCCCC1
inactive: [1] 9.2% | [2] -13.1% | [3] -9.65% | [4] -39.5% | [5] 9.8% | [6] 5.7%

CCS(=O)(=O)CCNC(=O)NS(=O)(=O)c1ccc(C)cc1
inactive: [1] -2.2% | [2] -7.85% | [3] -11.8% | [4] -1.2% | [5] 7.7% | [6] 0.9%

CCc1sc(N)nc1-c1ccccc1
inactive: [1] -3.15% | [2] -23.9% | [3] 7.05% | [4] -1.65% | [5] 4% | [6] -8.75%
